An excerpt weighted towards active compounds, which were near 3.5% of everything screened.
Mcl1 Noxa PPI = Mcl-1/Noxa interaction inhibition | TR-FRET Mcl-1/Noxa peptide binding, 2 h | inhibition, % at 21.7 µM | 220,000 tested, 1.5% active | AID 1022;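 active = compounds that cut the protein-peptide binding signal by more than 50% relative to plate controls in a single-dose test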;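 note: His-tagged Mcl-1 with rhodamine Noxa BH3 peptide and terbium anti-His antibody; 0% = Mcl-1 plus Noxa peptide wells and 100% = peptide-only wells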
14-3-3 Bad PPI = disrupts binding of bovine 14-3-3 zeta to phospho-Bad peptide; TR-FRET 14-3-3zeta/Dy647-pBad peptide displacement, 1 h; AID 781; 220,000 tested, 0.71% active; inhibition, % at 21.7 µM;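 active = inhibition above about 70%, limit read from the data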;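 note: 0% = full 14-3-3 plus peptide FRET controls and 100% = background without 14-3-3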
Mcl1-Bid inh = Mcl-1/Bid interaction inhibition. AID 1021. TR-FRET Mcl-1/Bid-Dy647 peptide binding, 1536-well. Q07820. inhibition, % at 21.7 µM. 220,000 tested, 0.97% active;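 active = compounds that cut the binding signal by more than half at the single screening dose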;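 note: His-tagged Mcl-1 with europium anti-His antibody binding Bid BH3 peptide; 0% = Mcl-1 plus peptide wells and 100% = peptide-only wells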
eIF4E-4G inh = eIF4E/eIF4G interaction inhibition in translation initiation | TR-FRET eIF4E-eIF4GI(517-606) binding, 2 h | 220,000 tested, 0.37% active | inhibition, % at 21.7 µM;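 active = inhibition above about 30%, limit read from the data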;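 note: 0% = full FRET control wells and 100% = background wells lacking eIF4GI fragment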
Hck Nef HTS = human Hck-Nef kinase inhibition; 220,000 tested, 0.68% active; Recombinant Hck-YEEI plus Nef, Z-Lyte FRET kinase assay; P08631; AID 463187; inhibition, % at 20 µM;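 active = Hck-Nef kinase inhibition above about 50%, limit read from the data; inactive = inhibition below that limit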;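 note: 0% = DMSO with Hck plus Nef and 100% = Hck alone without Nef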
Target sequence (P08631 whole entry, looked up): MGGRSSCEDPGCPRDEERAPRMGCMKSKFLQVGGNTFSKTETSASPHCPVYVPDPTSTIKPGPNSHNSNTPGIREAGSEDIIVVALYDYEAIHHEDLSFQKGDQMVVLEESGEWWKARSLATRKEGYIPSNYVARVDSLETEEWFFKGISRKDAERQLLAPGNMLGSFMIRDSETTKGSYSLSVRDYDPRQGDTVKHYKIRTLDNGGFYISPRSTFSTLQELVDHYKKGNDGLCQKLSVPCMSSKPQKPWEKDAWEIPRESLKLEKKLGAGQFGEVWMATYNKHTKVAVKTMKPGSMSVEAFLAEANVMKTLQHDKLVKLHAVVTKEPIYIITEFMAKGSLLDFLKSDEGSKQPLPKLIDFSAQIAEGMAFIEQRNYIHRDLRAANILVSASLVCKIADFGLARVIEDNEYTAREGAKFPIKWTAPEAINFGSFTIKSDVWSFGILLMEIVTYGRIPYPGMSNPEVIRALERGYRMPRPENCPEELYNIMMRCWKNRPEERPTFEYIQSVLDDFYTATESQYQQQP
Bim-Mcl-1 = inhibitors of Bim-Mcl-1 interaction, human. Q07820. Bead-based flow cytometry, Bim peptide-Mcl-1 binding. inhibition, % at 10 µM. 190,000 tested, 0.1% active. AID 1009; in the data active = inhibition above about 40%;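 note: 0% = no compound tracer wells and 100% = peptide blocker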
Numbers without * were called inactive; nt = not tested or not shown; ! = not active in a repeat; [ ] = another dose, or the depositor's remark.

SMILES	Mcl1 Noxa PPI	14-3-3 Bad PPI	Mcl1-Bid inh	eIF4E-4G inh	Hck Nef HTS	Bim-Mcl-1
Cn1c(/N=C/c2c(O)ccc3ccccc23)nc2ccccc21	23.2	11.1	56.5*	8.0	3.4	2.0
CN1CCN(C2=CC(=O)OC23CCCCC3)CC1	13.8	-7.3	-2.6	84.1*	7.9	0.0
O=C(Nc1nc(-c2ccccn2)cs1)c1ccc([N+](=O)[O-])o1	90.2*	-1.9	-16.2	7.4	7.6	nt
O=C(O)c1cc(-c2ccco2)nc2ccc(Br)cc12	83.9*!	1.9	26.3	4.7	14.2	4.0
CCOc1ccc(CNC(=S)N/N=C\c2ccc([N+](=O)[O-])cc2)cc1	54.0*	11.3	45.4	-5.0	0.2	-7.0
COc1nc(-c2ccccc2)cc(-c2ccc3c(c2)OCO3)c1C#N	15.1	-3.0	55.7*	6.0	3.4	nt
c1ccc(-c2noc(CN3CCN(c4ccccc4)CC3)n2)cc1	-12.2	2.5	-43.4	0.0	1.3	0.0
CCOC(=O)c1c(C)[nH]c(C(=O)OCCOc2ccc(Cl)cc2)c1C	-1.5	2.8	-6.0	-0.8	-0.7	-1.0
CCOC(=O)c1c(N)sc(=S)c2c1CCC2	56.6*	30.6	53.6*	8.0	0.4	0.0
Cc1cccn2c(=O)c(C=O)c(N3CCCCCC3)nc12	-4.5	-3.3	-5.5	0.9	4.9	0.0
Cn1cc(CN2CCCC(CO)(Cc3cccc(Cl)c3)C2)cn1 (stereo unspecified)	67.9*	-3.3	-33.4	-0.6	10.4	-3.0
CC(=O)N1CCCN(Cc2cn(-c3cccc(C)c3)nc2-c2cccc(F)c2)CC1	19.7	51.5	-28.2	4.5	23.7	nt
O=C(CN1CCc2ccccc2C1)Nc1cccc(S(=O)(=O)N2CCCC2)c1	12.0	80.1*	7.9	1.9	-10.7	-2.0
COC(=O)CSc1nc(-c2ccc(C)cc2)c2c(c1C#N)CCCC2	-17.2	1.9	61.5*	11.4	-3.6	-6.0
COc1ccc2ccccc2c1C1CC(=O)N2CN(C)CSC2=C1C#N (stereo unspecified)	37.8	27.1	-17.2	49.0*[fluorescence artefact?]	0.1	-6.0
CCOC(=O)c1cc2c(=O)n3ccccc3nc2n(Cc2ccco2)c1=NC(=O)c1ccc(OC)cc1OC	6.0	-8.9	-25.9	6.8	27.8	0.0
CN(C)CC1CCCCC1OC(=O)c1ccc(Cl)cc1 (stereo unspecified)	8.0	4.4	13.7	-0.1	-1.8	-5.0
CN(C(=O)c1ccno1)c1nnc(-c2cnccn2)s1	-17.0	-0.8	-29.2	8.9	-0.4	-1.0
O=C(COc1cccc2cccnc12)N/N=C/c1ccccc1O	-3.1	7.9	-8.4	-5.2	3.6	nt
CC(C)OC(=O)c1ccccc1C(=O)c1ccc(N)c([N+](=O)[O-])c1	61.5*	43.2	-59.3	-2.3	21.4	4.0
COc1cccc2c(=O)c3ccccc3oc12	-11.1	-4.7	54.6*!	0.2	22.0	0.0
CC(=O)c1c(C)[nH]c(C(=O)CSc2nnc(-c3ccco3)n2Cc2ccccc2)c1C	21.2	1.2	8.2	-23.4	-0.3	-5.0
O=C(COc1ccccc1)Nc1ccc(Cl)cc1Cl	0.9	-4.3	-10.6	1.0	21.0	0.0
CCCc1nccn1S(=O)(=O)c1cc(OC)ccc1OC	5.1	-0.8	-11.3	-3.5	-1.2	3.0
Cc1scc(C(=O)NNC(=S)NC(C)c2ccccc2)c1C (stereo unspecified)	-34.9	-17.3	-52.6	-5.6	2.7	-2.0
Fc1ccccc1-c1nc2ccccc2[nH]1	-13.4	-3.2	-33.2	-1.4	16.7	-2.0
C/C(=N\O)c1ccc2c(c1)OCCO2	0.1	-12.2	-23.3	-2.0	-33.1	0.0
CCCN(CCC)CC(C)(C)NS(=O)(=O)c1ccc(Cl)cc1	19.0	10.0	-2.1	1.9	4.0	nt

Compound activity: PubChem, several laboratories
